High-throughput results deposited in PubChem by National Center for Advancing Translational Sciences (NCATS).
Pf growth 48h – P. falciparum growth inhibition at 48 hours (one generation). Potency, µM (doses to about 28.7 µM), actives largely listed as inhibitors. 5.9% of 310,000 active. P. falciparum luciferase growth in erythrocytes, 48 h
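Luciferase-expressing parasites in RBCs, 2% Hct / 0.1% parasitemia final; RPMI 1640 + 0.5% Albumax; 37 C, 5% CO2, one generation; luminescence read-out, lower signal = inhibition.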
Pf growth 96h – P. falciparum growth inhibition at 96 hours | P. falciparum luciferase reporter growth, 96 h | Potency, µM (doses to about 28.7 µM), actives largely listed as inhibitors | 6.9% of 320,000 active
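P. falciparum expressing integrated firefly luciferase, in erythrocytes at 2% hematocrit, 0.05% parasitemia, incubated with compounds 96 h at 37 C, 5% CO2. Growth inhibition read as loss of luminescence; two-generation exposure targets delayed-death apicoplast inhibitors.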
HCMV antiviral – inhibitors of human cytomegalovirus. 4.5% of 410,000 active. HFF cells, HCMV-luciferase reporter, 72 h; hits give low values. activity change, negative = inhibition, % at 57.5 µM; in the data active = activity change below about -60%; inconclusive = no clear call, values can overlap the other calls; inactive = above about -39%
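Two compound doses tested in HFFs infected with HCMV-luciferase, MOI 1 PFU/cell, 72 h at 37C. Lysate luminescence read with OneGlo; data normalized against buffer-only and 10uM Salinomycin inhibitor controls.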
Shiga inhibitor – blocks Shiga toxin action in Vero cells; inhibition, % at 38.7 µM; 9.2% of 290,000 active; AID 2315; Vero cells, Shiga toxin protein synthesis inhibition reporter; in the data active = inhibition mostly above about 28%, no sharp cut-off; inactive = mostly below about 43%
CHX counter – affects cycloheximide protein synthesis inhibition readout, counter-screen; cell reporter, cycloheximide protein synthesis inhibition counterscreen; max response, %; 12% of 300,000 active; in the data active = max response mostly above about 13%, no sharp cut-off; inactive = mostly below about 14%; note: read at 38.3 µM for the half of the compounds with a filed dose
Hits are given with their value; i = inactive; ? = inconclusive; nt = no result given; [ ] = dose if it differs, or a comment. An excerpt weighted towards active compounds, which were near 20% of everything screened. Unless noted, calls come from the whole dose curve; as a rule, active = well fitted inhibition curve with a large enough effect; inconclusive = small, poorly fitted or top-dose-only effect, or another doubt; inactive = no such curve, though single readings can be large or run the other way.

SMILES	Pf growth 48h	Pf growth 96h	HCMV antiviral	Shiga inhibitor	CHX counter
CCc1noc(C)c1C(=O)Nc1ccc(S(=O)(=O)N2CCCCC2)cc1	?	?	i	nt	nt
COc1cc(NS(=O)(=O)c2ccc(C)cc2)ccc1-n1cnnn1	i	i	i	i	i
COc1ccc(C(C)=O)cc1COC(=O)CNC(=O)c1cc(C)cc(C)c1	i	i	i	i	i
O=C(CCCOc1ccc(Cl)cc1Cl)Nc1ccccc1C(=O)O	i	i	i	84	42
Clc1cccc(CSc2nccn2-c2ccccc2)c1	?	?	i	i	i
CCCCOc1ccc(-c2[nH]ncc2C=O)cc1	i	?	i	117	37
COc1ccc(CNC(=O)c2cc3ccccc3o2)cc1OC	i	13µM	i	nt	i
O=C1CCn2c1c(O)c1ccccc1c2=O	nt	nt	i	nt	nt
CC(=O)Nc1ccc(S(=O)(=O)N(C)CC(=O)OC(C)C(=O)N(C)C2CCCCC2)cc1 (centres undefined)	i	i	i	i	i
Cc1ccc2nc(/C(C#N)=C/c3ccc(-c4ccccc4C(=O)O)o3)[nH]c2c1	i	?	i	i	i
O=C(c1ccccc1C(=O)N1CCN(c2ccccc2F)CC1)N1CCN(c2ccccc2F)CC1	?	nt	i	i	i
COC(=O)CC1(C(=O)OC)Oc2ccc(Br)cc2C(=O)N1c1ccc(Br)cc1Cl (centres undefined)	?	11.7µM	i	i	i
O=C(COc1ccccc1)N(Cc1cc2ccccc2[nH]c1=O)CC1CCCO1 (centres undefined)	?	i[5.75 µM]	i	i	25
Cc1ccc2nc(NC(=O)CSc3nc4ccccc4o3)sc2c1	nt	?	i	i	i
CN1C(=O)/C(=C\c2cc(N=Nc3ccccc3)ccc2O)SC1=S	?	?	i	i	i
Clc1ccc(-n2nnnc2-c2ccccc2)cc1	i	i	i	i	i
Cc1c(C(=O)Nc2ccc(Cl)cc2)c2ccccn2c1CCc1ccncc1	?	9.28µM	i	38.9	27.6
O=C(O)Cn1nnc(-c2ccccc2)c1COc1ccccc1	nt	nt	i	nt	nt
CCc1nc2c(cnn2-c2ccc(F)cc2)c(=O)n1-c1ccc(N2CCC(C)CC2)cc1	nt	3.3µM	?	i	i
CCOc1ccc(OCC)c(NS(=O)(=O)c2ccc3c(c2)CCN3C(=O)C2CCC2)c1	?	nt	i	i	i
CCOC(=O)CN(C)Cc1cn[nH]c1-c1ccc2cc(OC)ccc2c1	i	?	i	i	i
COc1ccc(C(=O)/C=C/c2ccc(OC)cc2OC)c(O)c1	i	i	i	72	43
CCN(c1ccccc1)S(=O)(=O)c1ccc2ccccc2c1	i	i	i	i	i
COc1ccc(CNC(=O)c2c(-c3c(F)cccc3Cl)noc2C)cc1	i	i	i	i	i
O=[N+]([O-])c1ccc(Cl)c(NC2=NCCCCC2)c1	?	9.28µM	i	i	i
SMILES	Pf growth 48h	Pf growth 96h	HCMV antiviral	Shiga inhibitor	CHX counter
O=C1/C(=C\c2ccc([N+](=O)[O-])cc2)CCc2ccccc21	i	i	i	i	25.8
COc1ccc(C2=CCC3CCCCN3C2)cc1OC (centres undefined)	nt	nt	i	nt	nt
CCN(C(=O)CSc1ccccn1)C1CCCCC1	nt	nt	i	nt	nt
O=C(CCc1ccccc1)NC(=S)Nc1cccc(Br)c1	i	i	i	i	i
O=[N+]([O-])c1ccc(S(=O)(=O)Nc2nnc(C(F)(F)F)s2)cc1	i	10.4µM	i	i	i
COc1ccc(CNC(=O)c2nc(S(=O)(=O)Cc3ccccc3)ncc2Cl)cc1	i	i	-95	i	29
O=C(NCc1cccnc1)C(=O)N/N=C/c1ccc([N+](=O)[O-])cc1	i	?	i	i	i
Cc1cccc(C)c1OCc1cc(C(=O)N2CCC(C3CCCCC3)C2)no1 (centres undefined)	nt	nt	i	nt	nt
Cc1ccc(C(C)C)c(OCc2ccc(C(=O)N/N=C/c3ccc(O)cc3O)cc2)c1	2.6µM	?	-97	i	i
CC1(C)Cc2c(c(N3CCOCC3)nc3sc(C(=O)Nc4ccc(Cl)cc4)c(N)c23)CO1	?	?	i	i	i
CCc1ccc(NC(=O)C2CCCCC2C(=O)O)cc1 (centres undefined)	i	i	i	i	i
C/C(=N\NC(N)=S)c1ccc(Cl)s1	i	?	-67	i	i
CCCC1=NN(c2ccc([N+](=O)[O-])cc2)C(=O)/C1=C/N(C)C	i	i	i	i	20
CC(=O)Oc1ccc(/C(C)=N/N2CCN(Cc3ccc(C)cc3)CC2)cc1	?	?	i	i	i
COC(=O)c1cccc(NC(=O)CSCc2ccccc2)c1	i	?	i	i	19.0
CCCNC(=O)c1c[nH]c2ccc(S(=O)(=O)N(C)c3ccc(OCC)cc3)cc2c1=O	12µM	i	?	i	i
O=C(CCN1CCC2CCC(C2)C1)c1ccc(F)cc1 (centres undefined)	nt	nt	i	nt	nt
O=C(Nc1ccc2c(c1)CCC2)C1COc2ccccc2O1 (centres undefined)	i	?	i	40	58
Cc1ccc(NC(=O)COC(=O)c2ccnn2C)cc1	i	?	i	i	31.6
COc1cccc(C(=O)NC2CCCc3c2cnn3-c2cc(C)cc(C)c2)c1 (centres undefined)	i	?	?	i	i
Cc1cccc(NC(=O)CCNS(=O)(=O)c2ccc3c(c2)CCN3C(=O)C2CC2)c1	nt	nt	i	nt	nt
Cc1cccn2c(=O)c3cc(C(=O)NC4CCCCC4)c(=N)n(Cc4ccc(F)cc4)c3nc12	?	?	i	i	i
O=C(N1CCCC1)C12CC3CC(CC(C3)C1)C2	11.7µM	i	i	i	i
CCC(Sc1nnc(-c2ccco2)n1C)C(=O)Nc1nnc(C)s1 (centres undefined)	i	i	i	i	i
C/C(N)=C(/C#N)C(=O)CSc1ccccc1F	i	i	i	94	34
SMILES	Pf growth 48h	Pf growth 96h	HCMV antiviral	Shiga inhibitor	CHX counter
c1coc(-c2ccc3nncn3c2)c1	nt	nt	i	nt	nt
Cc1ccc(-c2cc(C)nc3ncnn23)cc1	nt	11.7µM	i	i	i
O=C(N/N=C/c1ccc(OC(=O)c2cccs2)cc1)c1ccccn1	i	i	i	53	45
COc1ccc2nc(NC(=O)CN3C(=O)NC4(CCCC4)C3=O)sc2c1	i	i	i	nt	nt
O=C(Nc1cccnc1Cl)c1cc(-c2cccc(O)c2)on1	i	i	i	70	16
O=C(Cc1ccccc1)N/N=C/c1cc(Br)c(Br)o1	i	i	i	38	43
O=C(Nc1cc(N2CCCCC2)ncn1)c1ccccc1	i	i	i	54.4	28.7
